Values joined by “and” are separate entries in the source; they are usually repeats but may differ in a detail not shown here. Equal values may be shown once. Records with an inconclusive call do not appear. Values without a mark were called inactive. Active and inactive are the calls of the source. The call rests on the fitted dose curve; in most records, active means well fitted inhibition curve with a large enough effect; inconclusive means small, poorly fitted or top-dose-only effect; inactive means flat fitted curve, though single readings scatter.
Assay: qHTS for Inhibitors of Plasmodium falciparum (7G8) proliferation (AID 504316); further: nearly all actives have a fitted effect of over 65% in size;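 on activity change, negative = inhibition: 0% = DMSO vehicle and -100% = 0.29 µM artemisinin full kill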
Conditions: P. falciparum 7G8 in erythrocytes, SYBR Green DNA, 72 h; series mostly up to 6.7 µM; activity change, negative = inhibition: at the top concentration
Description: Plasmodium falciparum is a virulent malarial parasite that kills 1-2 million people worldwide each year. Malaria not only inflicts tremendous suffering and morbidity on the human population, but has dramatically influenced the course of civilization with profound sociological and economic implications (Shah, S. 2010). Transmitted by mosquitoes, the sporozoite form of the parasite enters the blood stream to infect hepatocytes, where they become merozoites that infect red blood cells (erythrocytes). Within erythrocytes, merozoites begin a […] cycle of growth and division, after which the parasite is released to infect new red blood cells. Gametocytes, which form within erythrocytes as well, circulate in the bloodstream and are ingested by the mosquito, thereby completing the life cycle (see CDC website). To profile malarial lines for differential chemical responses and to identify inhibitors of malarial growth, an assay that measures P. falciparum growth and replication within erythrocytes was employed. This assay uses a DNA binding fluorescent dye (SYBR Green) to detect parasite DNA following cell lysis. Because mature erythrocytes lack DNA, only Plasmodium-derived DNA is detected. The P. falciparum line cp250, derived from a malarial isolate from Cambodia, (Mu, J., et al. 2010) was added to the panel of lines, Dd2, HB3, 7G8 and GB4 in this study. Laboratory of Assay Development and Screening Technology [ADST] and NIH Chemical Genomics Center [NCGC] Boston University, Chemistry Department, Center for Chemical Methodology and Library Development [CMLD-BU] NIH National Institute of Allergy and Infectious Diseases [NIAID]
ADST Assay Protocol Summary: The 1536-well SYBR Green viability assay was based on the method of Bennett et al (2004) and described previously in 1536-well format (Yuan J., et al. 2009). For screening 3 ul culture medium was dispensed into 1536 well black clear bottom plates (Aurora Biotechnologies) using a Multidrop Combi (Thermo Fisher Scientific Inc.), 23 nL compounds in DMSO were added by a pin transfer (Cleveland, P.H. and Koutz, P.J, 2005) using a pin tool-based delivery system (Kalypsys), and 5 ul of erythrocytes infected with P. falciparum one of five lines (cp250, Dd2, HB3, 7G8 or GB4, 0.3% parasitemia, 2.5% hematocrit final concentration) were added. The plates were incubated at 37C in a humidified incubator in 5% CO2 for 72 h, and 2 ul lysis buffer (20 mM Tris HCl, 10 mM EDTA, 0.16% saponin, 1.6% triton X, 10X SYBR Green I (supplied as 10,000X final concentration by Invitrogen) was added to each well. The plates were mixed for 25 sec with gentle shaking and incubated overnight at room temperature in the dark. The following morning, fluorescence intensity at 485(14) nm excitation and 535(25) nm emission wavelengths was measured on an EnVision (Perkin Elmer) plate reader. Plate reads were normalized relative to the control inhibitor (0.29 uM artemisinin) and vehicle (DMSO) wells present on each plate and then corrected by an algorithm using vehicle-only control plates at the beginning and end of the compound plate stack. References Shah, S. (2010). The Fever: how malaria has ruled humankind for 500,000 years. New York, Sarah Crichton Books. CDC web site, http://www.cdc.gov/malaria/about/biology/index.html Mu, J., Myers, R.A., Jiang, H., Liu, S., Ricklefs, S., Waisberg, M., Chotivanich, K., Wilairatana, P., Krudsood, S., White, N.J., et Plasmodium falciparum genome-wide scans for positive selection, recombination hot spots and resistance to antimalarial drugs Nature Genetics 2010, 42, pp 268-271 Bennett TN, Paguio, M., Gligorijevic, B., Seudieu, C., Kosar, A. D., Davidson, E., and Roepe, P. D. Novel, rapid, and inexpensive cell-based quantification of antimalarial drug efficacy Antimicrobial Agents Chemother. 2004, 48(5): pp 1807-10 Yuan J, Johnson RL, Huang RL, Wichterman J, Jiang HY, Hayton K, Fidock DA, Wellems TE, Inglese J, Austin CP, Su XZ. […]
Potency means the concentration at half of the fitted maximal effect.

Compound	activity change, negative = inhibition	Potency
COC(=O)C12CC3(CCC4C5C(C(OCc6ccccc6)C41)C52)OCCO3 (stereo not given)	-5.13%	–
C#CC[C@@]1(C(=O)OC)C=C[C@@H](C)[C@H](c2ccccc2Br)N1C(=O)C(F)(F)F	-9.06%	–
CC(C)(C)Nc1oc(-c2ccccc2)nc1-c1ccccc1F	-6.7%	–
C[C@H]1C[C@@H](C)O[C@@]2(C1)C(=O)Nc1ccccc12	-10.4%	–
COc1ccc(-c2nc3c(c4c2C[C@H](c2ccccc2)OC4)CN(C(=O)N[C@@H](C)c2ccccc2)CC3)c(C)c1	–	1.69 µM (active)
CC(C)=CCC1(CC=C(C)C)C(=O)C(C(=O)c2ccccc2)=C2OC(C)(C)CCC2(CC=C(C)C)C1=O (stereo not given)	–	1.69 µM (active)
COC[C@@H](O)[C@H]1OCc2ccccc2[C@H]1C=Cc1ccccc1	-3.49%	–
CC(CCN1CCCc2nc(C)c(C)cc21)=NO[C@H](C)c1cn([C@H](CO)Cc2ccccc2)nn1	–	1.51 µM (active)
COC(=O)[C@H]1[C@H](C)[C@@]2(O)c3ccccc3N(C)[C@@]1(C)[C@H]2O	3.55%	–
CC(=O)OC[C@H]1O[C@H](C#Cc2ccccc2)C=C[C@H]1O	11%	–
COC[C@@H](O)[C@H]1OCc2cccc(OC)c2[C@H]1C=Cc1ccccc1	-8.01%	–
COC(=O)C1=C(C(=O)OC)[C@@H]2N(C)c3ccccc3[C@@]23C[C@@H](C(=O)OC)N(C(=O)Nc2cccc(C#N)c2)C3=N1	7.14%	–
COc1ccc(-c2nc3c(c4c2C[C@H](c2ccccc2)OC4)CN(C(=O)c2cccnc2)CC3)c(C)c1	–	1.51 µM (active) and 1.69 µM (active)
COc1cccc(CO[C@H]2C=C[C@@H](c3ccccc3)O[C@H]2CO)c1	-1.13%	–
CCOC(=O)CN1C(=O)[C@]2(OCCC=C[C@@H]2C)c2ccccc21	-11%	–
CCOC(=O)C(c1ccc(OC)c(OC)c1)C1c2ccccc2C=C(C)N1C(=O)OC (stereo not given)	-15.9%	–
COC(=O)CCCC1=CC2=CC(=O)C(C)(OC(=O)c3cccs3)C(=O)C2=CN1CC(C)C (stereo not given)	–	inactive
CCN1C(=O)[C@@H]2[C@H]3[C@H](O)[C@H](O)CC(=NOC[C@@H](O)COCc4ccco4)[C@@H]3CC[C@H]2C1=O	–	inactive
COC(=O)CC=C[C@@H](C)[C@@H](C=NOCC[C@@H]1C=C[C@H](OC(C)=O)[C@@H](COC(C)=O)O1)NS(=O)(=O)c1ccc(C)cc1	-2.94%	–
O=C(C=Cc1ccc2c(c1)OCO2)c1ccc(F)cc1	-6.02%	–

Compound	activity change, negative = inhibition	Potency
COC(=O)[C@H](COC(C)(C)C)NC(=O)O[C@@H]1C(=O)c2cc(Br)ccc2O[C@H]1c1ccc2c(c1)OCO2	-10.5%	–
COC(=O)N1C(c2ccccc2)=Cc2ccccc2C1CC(C)=O (stereo not given)	–	inactive
CC(=O)OC[C@H]1O[C@H](CCON=C(C)CCN2CCc3nc(-c4ccccc4)c(-c4ccccc4)cc3C2)C=C[C@H]1OC(C)=O	–	1.51 µM (active)
COCc1cc2cc3c(cc2c2c(C(=O)OC)c(C(=O)OC)c(C(=O)OC(C)(C)C)n12)OCO3	–	1.51 µM (active)
CCN1C(=NCc2ccc(OC)cc2)NC(c2cccc(F)c2)C(C(=O)OC)=C1C (stereo not given)	-9.62%	–
COC(=O)N[C@H](CC(C)=O)c1ccc(F)cc1	7.5%	–
C=CCN1C=C2C(=O)C(C)(OC(=O)c3ccco3)C(=O)C(C=C)=C2C=C1C1CC1 (stereo not given)	4.27%	–
CC#CCN1c2ccccc2[C@]23CCC(=O)N(Cc4ccco4)C2=NC(C(=O)OC)=C(C(=O)OC)[C@H]13	–	1.69 µM (active)
COC(=O)CC1=CO[C@@H](O)[C@@H]2C(CO)=CC[C@@H]12	-0.935%	–
C=CCN=C1N[C@@H](c2ccccc2)[C@H](C(=O)OC)[C@@H](C)N1CC	9.82%	–
CC=CC1=CC2=CC(=O)C(C)(OC(=O)c3c(C)cc(O)cc3O)C(=O)C2=CO1 (stereo not given)	-0.428%	–
C=C[C@@]1(C)CCC=C2C(=O)CCC[C@H]21	-11.8%	–
COC(=O)CC=C[C@H](C)[C@H](Cc1ccccc1Br)OC	-3.71%	–
CCCCS(=O)(=O)N1CCc2nc(-c3ccccc3)c3c(c2C1)CO[C@@H](C)C3	–	inactive
C=CCOC(=O)C(C(C)=O)[C@@H](NC(=O)OC)c1cccc(F)c1 (stereo not given in full)	0.718%	–
O=S(=O)(CCc1ccccc1)c1ccccc1	-1.64%	–
C[C@@H]1[C@@H](c2ccccc2)Cc2nc3ccccc3nc2C[C@H]1C(=O)N1CCCC1	-7.24%	–
COC(=O)c1ccc(CN2C(=O)[C@@]3(CC(C)=CC[C@@H](C)O3)c3ccccc32)cc1	-14.6%	–
CCCCC1=CC2=C(c3ccco3)C(=O)C(C)(OC(=O)c3ccc(OC)cc3)C(=O)C2=CN1c1ccc(OC)cc1 (stereo not given)	0.697%	–
CCN1C(=O)NC(c2ccco2)C(C(C)=O)=C1C (stereo not given)	6.82%	–
